According to PubChem BioAssay AID504423 (Broad Institute, 2011):
Several values for one entry are separate records, joined by “and”; a condition that tells them apart may be missing. Equal entries are not always repeated. Screen size: about 340,000 compounds; about 260 (0.076%) were called active. This is one part of a sample in which actives are shown more often than they occur.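 Rule for the calls: active = highest replicate inhibition at or above 60% at 9 µM, even if other replicates fall short; inactive = all replicates below 60% inhibition.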

System: Kaposi's sarcoma herpesvirus LANA C-terminal domain (residues 932-1162) DNA binding
Test: blockers of LANA C-terminal domain DNA interaction – biochemical, fluorescence polarization, FAM-LBS DNA, MBP-C-LANA, single point, primary screen (AID 504423);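 note: 0% = neutral control wells and 100% = 4 µM acridine orange control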
Conditions: at 9 µM, active compounds read high

| Compound | inhibition |
| --- | --- |
| Cc1sc2ncn(CC(=O)NCCCC(=O)NCc3ccc(F)cc3)c(=O)c2c1C | 0.451% (inactive) |
| COc1ccc(CNCCCO)cc1OC | 0.662% (inactive) |
| S=c1[nH]ccn1-c1ccc(Cl)cc1 | -5.31% (inactive) |
| CCCn1c(N)c(C(=O)CSc2nc3ccccc3c(=O)n2-c2ccc(OC)cc2)c(=O)[nH]c1=O | 0.469% (inactive) |
| CCCn1nc(C(=O)OCc2nc(N)nc(Nc3ccccc3C)n2)c2ccccc2c1=O | -0.106% (inactive) |
| OCCC1CN(Cc2ccc3nsnc3c2)CCN1C1CCCC1 (stereo not drawn) | -1.26% (inactive) |
| CCCN(CC(=O)NC(=O)NC1CCCCC1)CC(=O)Nc1cc(Cl)ccc1Cl | -0.226% (inactive) |
| CCC(CC)C(=O)Nc1cc(C(=O)OC)cc(C(=O)OC)c1 | -1.15% (inactive) |
| Cc1ccc2c(=O)oc(N(C)C)nc2c1 | 0.463% (inactive) |
| CCC1OC(c2ccc([N+](=O)[O-])cc2)=Nc2ccccc21 (stereo not drawn) | 1.55% (inactive) |
| O=C(C[n+]1cc(Br)cc2ccccc21)c1ccc(F)cc1 | 4% (inactive) |
| Cc1cc2nc(SCCN3CCOCC3)[nH]c2cc1C | -0.479% (inactive) |
| Oc1c(Cl)cc(Cl)c(Cl)c1Cc1c(O)c(Cl)cc(Cl)c1Cl | -0.191% (inactive) |
| CC(NC(=O)CN(C)S(=O)(=O)c1ccc(F)cc1)C1CC2CCC1C2 (stereo not drawn) | -0.793% (inactive) |
| CCCCC(CC(C)O)c1n[nH]c(=S)n1-c1ccccc1 (stereo not drawn) | 0.671% (inactive) |
| CC(=O)Nc1ccc(S(=O)(=O)N(C)CC(=O)NCCC2=CCCCC2)cc1 | 0.609% (inactive) |
| CCC(C)C1(C2CCCC2)NC(=O)NC1=O (stereo not drawn) | 3.17% (inactive) |
| COC(=O)Cn1c(=NC(=O)CSCC(=O)Nc2cc(C)on2)sc2ccccc21 | 1.43% (inactive) |
| Cc1cc(/C=N/NC(N)=O)c(C)n1C1CCCCC1 | -1.79% (inactive) |
| O=C(c1ccc(F)cc1)C1CCN(Cc2cn[nH]c2-c2ccccc2)CC1 | 1.59% (inactive) |
| COc1cc(CN2CCN(Cc3ccc(C)cc3)CC2)c([N+](=O)[O-])cc1OC | -0.737% (inactive) |
| Cc1ccc(NC(=O)Cn2cccc2C2=NC(c3ccccc3)CO2)c(C)c1 (stereo not drawn) | 0.882% (inactive) |

| Compound | inhibition |
| --- | --- |
| Cc1nc(C)c2c(c1C(F)(F)F)-c1ccccc1C2(F)F | 1.49% (inactive) |
| COc1ccc(-c2c(C)nn3c(N4CCC(C(=O)N5CCCCC5)CC4)cc(C)nc23)cc1OC | -1.26% (inactive) |
| COc1ccccc1CNS(=O)(=O)c1cc(C(=O)NCc2ccccn2)c(Cl)cc1Cl | 2.38% (inactive) |
| COc1cccc(Cn2cnc3c([N+](=O)[O-])c(C)c(C)cc32)c1 | -1.77% (inactive) |
| CCOc1ccc(NC(=O)c2cccc3c2C(=O)N(CC2CCCO2)C3)cc1 (stereo not drawn) | -0.819% (inactive) |
| Cc1ccsc1C(=O)N[C@@H](C)c1nnc2ccccn12 | 1.44% (inactive) |
| Cc1cc(/C=N/NC(=O)CC2(C)OCCO2)c(C)n1-c1ccc(Cl)c(Cl)c1 | 0.73% (inactive) |
| Cc1cc([N+](=O)[O-])nn1CC(=O)Nc1ccc(Cc2ccncc2)cc1 | 0.568% (inactive) |
| O=C(NC(=S)N1CCCCC1c1cccnc1)c1ccccc1 (stereo not drawn) | 1.24% (inactive) |
| CS(=O)(=O)c1ccc2nnn(OCC(=O)Nc3cccc(C#N)c3)c2c1 | 0.484% (inactive) |
| CCC(=O)OCc1c(C(F)(F)F)nn(C)c1Oc1cccc(C(F)(F)F)c1 | 0.811% (inactive) |
| Cn1c(N2CCOCC2)c(C=O)c2ccccc21 | 0.207% (inactive) |
| Cc1cccn2c(CNCC(C)Oc3cccnc3)c(C(=O)N3CCOCC3)nc12 (stereo not drawn) | -1.19% (inactive) |
| Cc1nn(C)cc1N1C(=O)c2cccc3c(N)ccc(c23)C1=O | 73% (active) |
| Cn1c(SCC(=O)N2CCCCC2)nc2c(c1=O)SCC2 | -1.34% (inactive) |
| Cc1cc(/C=N/Nc2ccc([N+](=O)[O-])cn2)c(C)n1-c1cccc(C(=O)O)c1 | 64.5% (active) |
| O=c1ccc2c(-c3ccccc3S(=O)(=O)O)c3ccc(O)c(O)c3oc-2c1O | 101% (active) |
| COCCCNC(=O)C1CC(=O)N(c2ccc(C)cc2)C1 (stereo not drawn) | 0.062% (inactive) |
| O=C(C1CCN(S(=O)(=O)c2ccc(Br)s2)CC1)N1CCN(C2CCCCC2)CC1 | -0.326% (inactive) |
| COc1ccc([C@@H]2[C@@H]3C(=O)N(C(C)(C)C)C(=O)[C@@H]3[C@]3(Cc4ccccc4)C(=O)N(c4cccc(Br)c4)C(=O)N23)cc1 | 0.113% (inactive) |
| COCc1ccc(CN2CCC(Oc3ccc(C(=O)NCc4ccccn4)cc3)CC2)o1 | -1.54% (inactive) |
| c1ccc(CSc2ncnc3c2sc2nc(N4CCOCC4)c4c(c23)CCCC4)cc1 | 0.637% (inactive) |

| Compound | inhibition |
| --- | --- |
| CCN(CC)C(=O)[C@H]1C[C@H](CC(=O)NCC23CC4CC(CC(C4)C2)C3)C(=O)N2CCc3c([nH]c4cc(CCC(=O)N(C)C)ccc34)[C@]12C | -1.63% (inactive) |
| COc1cc(OC)cc(-c2c(-c3cccs3)c3cc(-c4ccc(OC)nc4)ccc3n2C)c1 | -0.213% (inactive) |
| C=CCNC(=S)NNC(=O)c1ccc(Br)o1 | 0.832% (inactive) |
| CCN(CC(=O)NC(C)C)C(=O)CCNC(=O)c1ccc(Cl)cc1 | -0.0284% (inactive) |
| CCOC(=O)c1cc(C(=O)Nc2ccc(S(=O)(=O)Nc3ccc(OC)cc3)cc2)nn1C | -1.57% (inactive) |
| CC(C)(C)NC(=O)CN1CCC(NC(=O)C23CC4CC(CC(C4)C2)C3)CC1 | 0.793% (inactive) |
| O=C(CN1CCN(c2ncccn2)CC1)Nc1ccccc1C(F)(F)F | -0.265% (inactive) |
| COc1cc(/C=C(\C#N)C(=O)Nc2ccc3ccccc3c2)c([N+](=O)[O-])cc1OC | -1.48% (inactive) |
| Clc1ccc(C2=CSC3=Nc4cccc5cccc(c45)N23)cc1 | 0.203% (inactive) |
| C(=N/N1CCN(c2ccccc2)CC1)/c1cccs1 | -0.282% (inactive) |
| CCn1c(=S)sc2c(=O)n(CC(=O)Nc3cccc(Br)c3)c(C)nc21 | -0.393% (inactive) |
| O=C(Cn1c[n+](CC(=O)c2ccc([N+](=O)[O-])cc2)cn1)c1ccc([N+](=O)[O-])cc1 | -0.902% (inactive) and -2.71% (inactive) |
| CCN(Cc1ccccc1)C(=O)Cc1ccc(OC)c(S(=O)(=O)N2CCOCC2)c1 | -0.86% (inactive) |
| COc1cc(/C=C/C(=O)O)cc(S(=O)(=O)Nc2ccccc2SC)c1OC | 2.56% (inactive) |
| Cc1cc(Br)ccc1SCC(=O)OCC(=O)NCc1ccc2c(c1)OCO2 | -1.13% (inactive) |
| Cc1cc(C)c(NC(=O)CN2CCCCCC2)c(C)c1 | 1.26% (inactive) |
| Nc1ccc2nc3c(=O)[nH]c(=S)[nH]c3nc2c1 | 81% (active) |
| COC(=O)c1cc(NC2c3ccccc3C(=O)N2c2ccc(Cl)cn2)cc(C(=O)OC)c1 (stereo not drawn) | -1.05% (inactive) |
| CCCCN(CCCC)CCCNC(=O)CN1C(=O)COc2ccc(S(=O)(=O)N3CCC(C)CC3)cc21 | 0.15% (inactive) |
| COc1ccc(C2CC(=O)Oc3ccc(C(C)(C)C)cc32)cc1 (stereo not drawn) | -0.823% (inactive) |
| CO/N=C(\C(=O)N[C@@H]1C(=O)N2C(C(=O)O)=C(COC(C)=O)CS[C@H]12)c1csc(N)n1 (stereo in doubt) | 8.29% (inactive) and 6.28% (inactive) and 10.6% (inactive) |
| CCN(CC(=O)Nc1ccc(OC)cc1)C(=O)c1ccc(Cl)c(S(=O)(=O)N2CCCC2)c1 | 3.81% (inactive) |

| Compound | inhibition |
| --- | --- |
| Cc1ccc(OCCNC(=O)c2cccc(S(=O)(=O)N3CCN(Cc4ccccc4)CC3)c2)cc1 | -0.305% (inactive) |
| CCOc1cc(C(=O)Nc2c(C)ccc3nsnc23)cc(OCC)c1OCC | -1.85% (inactive) |
| CC(C(=O)N(C)CC(=O)Nc1ccccc1C(F)(F)F)N1C(=O)c2ccccc2C1=O (stereo not drawn) | 1.14% (inactive) |
| CN1CCC2(CC1)NC(=O)NC2=O | 0.656% (inactive) |
| S=C(Nc1cccc(Br)c1)N1CCn2cccc2C1c1cccnc1 (stereo not drawn) | 0.461% (inactive) |
| CC(OC(=O)/C=C/c1ccccc1)C(=O)Nc1ccc(C(N)=O)cc1 (stereo not drawn) | 2.44% (inactive) |
| Clc1ccc(-c2nnc(-c3ccccc3)nc2N2CCSCC2)cc1 | -0.189% (inactive) |
| COC(=O)c1c(C)oc(C)c1S(=O)(=O)Nc1ccc(C(C)C)cc1 | -0.597% (inactive) |
| Cc1ccc(CNC(=O)C(=O)c2cn(CC(=O)N3CCCC3)c3ccccc23)cc1 | 2.35% (inactive) |
| O=C(Nc1c(Br)cc2c(c1Br)Cc1ccccc1-2)C(F)(F)F | -0.671% (inactive) |
| COCCCN(C(=O)Cn1ncc2c(=O)oc3ccc(C)cc3c21)C(C)c1ccncc1 (stereo not drawn) | 1.23% (inactive) |
| Cc1ccc2c(c1)N(CC(=O)N1CCCc3ccccc31)C(=O)C(C)O2 (stereo not drawn) | 2.64% (inactive) |
| CCNC(=O)COc1cc(C)c(Br)c(C)c1 | 0.138% (inactive) |
| C=CC1=C(C(=O)O)N2C(=O)[C@@H](NC(=O)/C(=N/OCC(=O)O)c3csc(N)n3)[C@H]2SC1 | 95.4% (active) |
| CCC1CCCCN1CCNC(=O)c1[nH]c(C)c(C(C)=O)c1C (stereo not drawn) | 5.48% (inactive) |
| CC(=O)c1ccc(N2C(=NC(=O)C(C)C)SC3CS(=O)(=O)CC32)cc1 (stereo not drawn) | -0.954% (inactive) |
| CCN(CC)P(=O)(/C(Cl)=C\Nc1c(C)n(C)n(-c2ccccc2)c1=O)N(CC)CC | -1.51% (inactive) |
| O=C(Nc1cc(-c2ccccc2)nn1-c1ccccc1F)c1ccc([N+](=O)[O-])cc1 | -1.47% (inactive) |
| COc1cc(C(=O)NCc2ccc3c(c2)cc(C)n3C)cc(OC)c1OC | 1.89% (inactive) |
| O=C(O)CCn1c(SCc2cc(=O)n3ccccc3n2)nc2ccsc2c1=O | 0.383% (inactive) |
| CCOc1cc(C(=O)OCC(=O)Nc2cccc(C)c2)ccc1OCC(=O)N1CCOCC1 | 0.789% (inactive) |
| CC(C)CCNC(=O)CC1C(=O)N(Cc2ccccc2)C(C)c2nc3ccccc3n21 (stereo not drawn) | 0.0911% (inactive) |
